Screening results: PubChem, The Scripps Research Institute Molecular Screening Center
MITF inh: MITF inhibitors, primary screen, biochemical, AlphaScreen, human; Microphthalmia-associated transcription factor (Homo sapiens), O75030; AlphaScreen MITF homodimerization, bead proximity signal; inhibition, % at 2.6 µM; hit rate 0.91% among 650,000; in the data active means inhibition above about 50%;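 further: 0% = vehicle wells with protein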
TEAD-YAP inh: TEAD-YAP interaction inhibition, primary screen, TEAD-YAP interaction inhibitor project, luminescence, HEK-TIYL cells; TEAD-Gal4/YAP UAS-luciferase luminescence; inhibition, % at 9.12 µM; hit rate 1.4% among 640,000; AID 1259422, 2018; in the data active means inhibition above about 32%;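 further: 0% = median of test compound wells and 100% = reference inhibitor wells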
GPR151 activ: activators of human GPR151, primary screen, cell-based, PathHunter beta-arrestin, luminescence; G-protein coupled receptor 151 (Homo sapiens), Q8TDV0; PathHunter beta-arrestin GPR151 cells; activation, % at 11.2 µM; hit rate 1% among 650,000; AID 1508602, 2020; in the data active means activation above about 4.9%;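 further: 0% = median of compound wells and 100% = cells with positive control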
Target sequence (Q8TDV0 whole entry, looked up): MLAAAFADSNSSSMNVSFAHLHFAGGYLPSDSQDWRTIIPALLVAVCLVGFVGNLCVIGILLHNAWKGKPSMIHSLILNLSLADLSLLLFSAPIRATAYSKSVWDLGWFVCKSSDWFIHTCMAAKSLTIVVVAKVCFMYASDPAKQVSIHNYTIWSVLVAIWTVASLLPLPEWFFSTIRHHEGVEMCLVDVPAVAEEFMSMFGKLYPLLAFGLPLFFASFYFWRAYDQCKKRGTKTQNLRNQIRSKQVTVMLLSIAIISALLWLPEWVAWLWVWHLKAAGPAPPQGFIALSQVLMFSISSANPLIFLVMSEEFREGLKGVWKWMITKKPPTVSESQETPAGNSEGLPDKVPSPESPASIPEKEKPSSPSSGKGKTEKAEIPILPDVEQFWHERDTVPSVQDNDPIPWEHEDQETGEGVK
FBW7 act: FBW7 E3 ligase activators, primary screen, biochemical, AlphaScreen, human; F-box/WD repeat-containing protein 7 (Homo sapiens), Q969H0; AlphaScreen FBW7–phospho-cyclin E peptide binding, activator screen; normalized activity (activation), % at 26.1 µM; hit rate 0.13% among 650,000; AID 1259310, 2017; in the data active means normalized activity above about 1.9%;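 further: purified mutant Fbw7 with reduced substrate affinity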
* hit, by the source's call. Most compounds without a hit are left out; they make up all but 3.4% or so of the library.

N#Cc1c(-n2ncnc2-c2cccs2)sc2c1CCCCC2 was read as MITF inh 22.4, TEAD-YAP inh 63.9*, GPR151 activ 0.6 and FBW7 act -0.1.
For Cc1oc(C(=O)OCCN2CCOCC2)cc1COc1ccccc1 the results were MITF inh 14.5, TEAD-YAP inh 11.6, GPR151 activ -1.8 and FBW7 act 0.0.
Screening Cc1ccc(C)c(S(=O)(=O)Nc2ccc(I)cc2)c1 returned MITF inh 4.7, TEAD-YAP inh 46.6*, GPR151 activ 0.3 and FBW7 act 0.1.
Screening CCOC(=O)c1ccc(CN2C(=O)C(=O)c3cc(OC(F)(F)F)ccc32)o1 returned MITF inh -3.1, TEAD-YAP inh 66.5*, GPR151 activ -0.8 and FBW7 act -0.2.
Screening OCCN1CCN(CCCN2c3ccccc3Sc3ccc(Cl)cc32)CC1 returned MITF inh 18.2, TEAD-YAP inh 2.9, GPR151 activ 4.4 and FBW7 act -0.2.
COc1cc(S(=O)(=O)NCc2ccncc2)ccc1Cl was read as MITF inh 17.4, TEAD-YAP inh 40.4*, GPR151 activ 2.9 and FBW7 act -0.2.
Oc1c(C(c2ccccc2Cl)N2CCOCC2)ccc2cccnc12 (stereo not drawn) was read as MITF inh 62.1*, TEAD-YAP inh 84.2*, GPR151 activ -1.3 and FBW7 act -0.3.
Oc1ccc(CCNc2nc(-c3cccs3)nc3c2ncn3Cc2ccc(C(F)(F)F)cc2)cc1 was read as MITF inh 13.3, TEAD-YAP inh 0.5, GPR151 activ -0.9 and FBW7 act 0.4.
COC(=O)c1[nH]c2ccccc2c1Cl was read as MITF inh 6.3, TEAD-YAP inh -7.9, GPR151 activ 0.0 and FBW7 act 0.0.
For O=C(NCc1ccco1)c1ccc2cncc(-c3cc4ccccc4o3)c2n1 the results were MITF inh 3.3, TEAD-YAP inh 54.2*, GPR151 activ 0.2 and FBW7 act -0.3.
For Nc1ccc(Oc2ccc3ccccc3c2Cl)c(Cl)c1 the results were MITF inh 10.0, TEAD-YAP inh -9.4, GPR151 activ 2.2 and FBW7 act 0.6.
O=C1CCCN1CCCNc1nc(N2CCN(c3ccccn3)CC2)nc2c1ncn2-c1ccsc1 was read as MITF inh -7.5, TEAD-YAP inh 58.2*, GPR151 activ -3.3 and FBW7 act -0.1.
`COc1ccccc1C(=O)Oc1ccc(Cl)cc1NC1=NS(=O)(=O)c2ccccc21` gave MITF inh -3.4, TEAD-YAP inh -8.4, GPR151 activ 0.1 and FBW7 act 0.0.
For COc1ccc(C(=O)Nc2ccc3c(c2)OCCO3)cc1 the results were MITF inh 0.5, TEAD-YAP inh 66.4*, GPR151 activ -6.8 and FBW7 act 0.1.
Screening COc1ccc(C2CC(c3cccs3)=NN2C(=O)CSc2nnc(CNC(=O)COc3ccccc3)n2-c2ccccc2OC)cc1 (stereo not drawn) returned MITF inh 3.0, TEAD-YAP inh 32.2*, GPR151 activ 1.4 and FBW7 act -0.1.
COC(=O)C1=C(C)NC(SCC(=O)C23CC4CC(CC(C4)C2)C3)=C(C#N)C1c1cccs1 (stereo not drawn) was read as MITF inh -2.4, TEAD-YAP inh -2.2, GPR151 activ 0.3 and FBW7 act 0.0.
`COc1ccc(C(=O)/C=C\Nc2cccc(F)c2)cc1` gave MITF inh 13.8, TEAD-YAP inh 34.6*, GPR151 activ -2.6 and FBW7 act 0.0.
For c1ccc(C2CCC(=NNc3nc4ccccc4[nH]3)CC2)cc1 (stereo not drawn) the results were MITF inh 5.9, TEAD-YAP inh 33.2*, GPR151 activ -0.6 and FBW7 act -0.1.
For Cc1sc2ncnc(Sc3nnc(N)s3)c2c1C the results were MITF inh -0.1, TEAD-YAP inh 36.7*, GPR151 activ 1.2 and FBW7 act -0.1.
`O=C(c1ccc(S(=O)(=O)c2ccc(F)cc2)c([N+](=O)[O-])c1)N1CCC2(CC1)OCCO2` gave MITF inh 2.0, TEAD-YAP inh 4.3, GPR151 activ -0.4 and FBW7 act -0.1.
`Oc1cccc(C=Nc2ccccc2O)c1` gave MITF inh -10.2, TEAD-YAP inh -3.0, GPR151 activ -1.2 and FBW7 act 0.0.
For CCN(c1ccccc1)S(=O)(=O)c1cc(C(=O)Nc2ccc(Oc3ccccc3)cc2)ccc1F the results were MITF inh 17.5, TEAD-YAP inh 49.0*, GPR151 activ 0.7 and FBW7 act 0.1.
O=C(Cn1cnc2c(-c3ccc(F)cc3)csc2c1=O)NCc1ccccc1 was read as MITF inh 0.0, TEAD-YAP inh 48.6*, GPR151 activ -0.1 and FBW7 act -0.2.
